Laboratory results published in PubChem BioAssay AID1851 (National Center for Advancing Translational Sciences (NCATS), 2009).
About 5,100 (32%) of roughly 16,000 compounds were called active. Inconclusive results (about 25%) are left out. The call rests on the fitted dose curve; in most records, active means well fitted curve in the direction sought with a large enough effect; inconclusive means small, poorly fitted or top-dose-only effect, or effect the other way; inactive means no such curve, though single readings can be large or run the other way. The list shows a part of the results.

The compounds below were run against Cytochrome P450 3A4 (Homo sapiens) (UniProt P08684) (assay: Cytochrome panel assay with activity outcomes). Settings: recombinant CYP, pro-luciferin dealkylation, luminescence, p450-cyp3a4; series mostly up to 57.1 µM.
On the % scale 0 is the no-effect control and ±100 the full control effect.

Cytochrome P450 3A4 (Homo sapiens), sequence (P08684 whole entry, looked up): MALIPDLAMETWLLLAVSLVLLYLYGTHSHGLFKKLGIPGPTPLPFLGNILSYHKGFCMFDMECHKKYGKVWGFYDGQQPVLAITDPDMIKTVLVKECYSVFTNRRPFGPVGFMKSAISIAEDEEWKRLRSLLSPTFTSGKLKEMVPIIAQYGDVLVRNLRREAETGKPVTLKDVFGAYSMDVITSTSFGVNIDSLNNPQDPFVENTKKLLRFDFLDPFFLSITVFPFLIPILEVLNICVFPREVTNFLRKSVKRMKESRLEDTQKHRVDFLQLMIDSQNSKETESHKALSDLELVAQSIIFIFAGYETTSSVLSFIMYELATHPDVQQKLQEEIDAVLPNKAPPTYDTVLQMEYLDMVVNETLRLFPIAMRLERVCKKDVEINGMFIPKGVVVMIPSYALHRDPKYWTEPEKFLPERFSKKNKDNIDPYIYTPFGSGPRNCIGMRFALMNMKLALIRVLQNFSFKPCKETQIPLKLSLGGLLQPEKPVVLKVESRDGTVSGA

Structure (SMILES) | AC50 | activity, negative = inhibition
Cc1ccc(Nc2nc(-c3c(C)nc4ncccn34)cs2)cc1 | 25.1 µM (active) | 
CCCC(O)(CCC)C(=O)NN1CCCCC1 | inactive | 
CCN1CCN(C(=O)CCc2nc3ccccc3c(=O)[nH]2)CC1 | inactive | 
O=C(COc1cccc2ccccc12)NNC(=O)c1cccs1 | 25.1 µM (active) | 
COc1ccccc1-n1c(SCC(=O)N2CCCC2)nc2cccnc21 | 15.8 µM (active) | 
Cc1cccc(N/C(N)=N/c2nc(C)cc(C)n2)c1 | inactive | 
O=C(O)/C=C/c1cn(-c2ncc(C(F)(F)F)cc2Cl)c2ccccc12 | inactive | 
CCc1cc(C(=O)OC)c(NC(=O)CCCC(=O)O)s1 | inactive | 
CC1(C)CCC=[N+]1[O-] | inactive | 
NC(=O)C[C@H](NC(=O)Cc1ccc(O)cc1O)C(=O)O | inactive | 
N[C@@H](Cc1ncccn1)C(=O)O |  | 6.81% [at 11.4 µM] (inactive)
O=c1c2ccccc2c(-c2ccccc2)nn1-c1ccc(Cl)c(Cl)c1 | inactive | 
CC(=O)N1CC(=O)N(OCc2ccccc2)C1c1ccc(Cl)cc1Cl (centres undefined) | 10 µM (active) | 
O=c1c(-c2cccc(Cl)c2)nc2cncnc2n1Cc1ccccc1 | inactive | 
COCCn1c(=O)c(-c2cn(C)c3ccccc23)nc2cnc(N3CCNCC3)nc21 | 25.1 µM (active) | 
COc1ccc2c(c1)c(CC(=O)O)c(C)n2C(=O)c1ccc(Cl)cc1 | inactive | 
COc1cccc(Nc2ncc3nc(C)c(=O)n(C4CC4)c3n2)c1 | 6.31 µM (active) | 
CN(N=O)C(=O)N[C@H]1C(O)OC(CO)[C@@H](O)[C@H]1O (some centres undefined) | inactive | 
CCOC(=O)Cn1c(CN(Cc2ccccc2)Cc2ccccc2)nc2c1c(=O)[nH]c(=O)n2C | 25.1 µM (active) | 
Fc1cccc(F)c1C(Nc1nncs1)Nc1nncs1 |  | -16.1% [at 11.4 µM] (inactive)
Cc1ccc(C(=O)/C=C2\NCC(C)NC2=O)cc1 (centres undefined) | inactive | 
CCC(=O)Nc1ccc2c(c1)C(=O)c1ccccc1C2=O | 7.08 µM (active) | 
Cc1cc(N2CCOCC2)ccc1/C=C1\SC(=O)N(C(C)C)C1=O | inactive | 
O=C(NCc1ccccc1)C12CN(Cc3ccccc3)CC1C(c1cccc([N+](=O)[O-])c1)=NO2 (centres undefined) | 7.08 µM (active) | 
FC(F)(F)c1ccccc1-c1nc(NCCN2CCOCC2)c2ccccc2n1 | 7.94 µM (active) | 

Structure (SMILES) | AC50 | activity, negative = inhibition
O=C(c1ccc2c(=O)n(Cc3ccco3)c(=S)[nH]c2c1)N1CCN(c2ccccc2)CC1 | 6.31 µM (active) | 
O=C(Oc1ccccc1N1C(=O)C2CCCCC2C1=O)c1ccccc1 (centres undefined) |  | -1.02% [at 2.29 µM] (inactive)
Cc1cccc(N(C)S(=O)(=O)c2ccc3[nH]c(=O)c(=O)[nH]c3c2)c1 | 14.1 µM (active) | 
CC(C(=O)Nc1cccnc1)N1C(=O)C2C3C=CC(C3)C2C1=O (centres undefined) | 12.6 µM (active) | 
Cc1cccc(CNc2ncnc3ccc(-c4ccc(C(=O)N(C)C)cc4)cc23)c1 | 2 µM (active) | 
NC(=NCc1ccccc1)NC(=O)c1nc(Cl)c(N)nc1N | inactive | 
N#Cc1ccc(-c2ccc(F)cc2)nc1Oc1ccc(Cl)c(Cl)c1 | inactive | 
O=C(COc1cccc2ccccc12)N1c2ccccc2CCc2ccccc21 | 7.94 µM (active) | 
O=C(NCCOC12CC3CC(CC(C3)C1)C2)c1cccc(Br)c1 |  | -3.19% [at 2.29 µM] (inactive)
COc1cccc(-c2cc(C(F)(F)F)nc(N3CCN(c4ccccc4)CC3)n2)c1 | inactive | 
Cc1ccc(Nc2nnc(-c3ccc4c(c3)OCO4)o2)c(C)c1 | 3.16 µM (active) | 
c1ccc(Nc2ncncc2-c2ccoc2)cc1 | 2 µM (active) | 
Cc1ccc(/C=C/c2ccc(=O)n(Cc3ccc(Cl)cc3Cl)n2)cc1 | inactive | 
CCN1CCN(c2nc3ccccc3nc2C(C#N)C(=O)OC2CCCCC2)CC1 (centres undefined) | 10 µM (active) | 
COc1cccc(-c2cncnc2NCc2cccs2)c1 | 1.58 µM (active) | 
COC(=O)c1cc(NS(=O)(=O)c2ccc(N3CCCCC3)c([N+](=O)[O-])c2)cc(C(=O)OC)c1 | 2 µM (active) | 
CN(Cc1ccco1)c1ncnc2ccc(-c3ccccc3Cl)cc12 | 15.8 µM (active) | 
CCOC(=O)C[n+]1c(C)sc2ccc(OC)cc21 | 3.55 µM (active) | 
NC(N)=NC(N)=Nc1ccccc1 | inactive | 
CCCCCCCCC(=O)NCc1cc(OC)c(O)cc1I | 3.16 µM (active) | 
Cn1c(-c2ccc3c(c2)OCO3)cc(=O)c2ccccc21 | 10 µM (active) | 
Cc1nc(SCC(=O)Nc2c(C)n(C)n(-c3ccccc3)c2=O)nc(C)c1C |  | -4.78% [at 11.4 µM] (inactive)
COC(=O)[C@@]1(Cc2ccc(OC)cc2)[C@@H]2[C@@H](CC(=O)[C@H]2CC(=O)C(=O)N(C)C)CN1C(=O)c1ccccc1 | 1 µM (active) | 
O=C(Nc1ccccc1)N1CCCC2(CCN(C(=O)c3cc(C(F)(F)F)cc(C(F)(F)F)c3)CC2)C1 | 15.8 µM (active) | 
CC(=O)c1c(C)nc(-c2ccccc2)n1O | inactive | 

Structure (SMILES) | AC50 | activity, negative = inhibition
CC1CCN(C(=O)CN(C)S(=O)(=O)c2cccc3nsnc23)CC1 | 3.55 µM (active) | 
COc1ccc(OC)c(NC(=O)CSCc2cnn(-c3ccccc3)c2-n2cccc2)c1 | 10 µM (active) | 
CCOc1ccccc1NC(=O)CCC(=O)O | inactive | 
COc1ccc(C(=O)NC2(C(F)(F)F)C(=O)Nc3c2c(=O)[nH]c(=O)n3CCc2ccc(OC)c(OC)c2)cc1 (centres undefined) | inactive | 
Nc1ncnc2c1nc(Sc1ccc(Cl)cc1)n2[C@@H]1O[C@H]2COP(=O)(O)O[C@@H]2[C@H]1O | inactive | 
O=C(NCc1cccnc1)[C@@H]1[C@@H](C(=O)O)[C@H]2CC[C@@H]1O2 |  | -23.9% [at 11.4 µM] (inactive)
Oc1cc(O)c2c(c1)O[C@H](c1ccc(O)c(O)c1)[C@@H](O)[C@@H]2c1c(O)cc(O)c2c1O[C@@H](c1ccc(O)c(O)c1)[C@H](O)C2 |  | -13.1% [at 11.4 µM] (inactive)
Cc1ccccc1C(=O)NC(C)c1ccc2c(c1)CCCC2 (centres undefined) | inactive | 
CN(C)c1ncc2nc(-c3ccccc3)c(=O)n(Cc3ccc(F)cc3)c2n1 | inactive | 
COc1cccc(C(=O)N2N=C(c3cccc(OC)c3)CC2(O)C(F)(F)F)c1 (centres undefined) | 7.94 µM (active) | 
CCNc1ncc2nc(-c3ccc(F)cc3)c(=O)n(-c3ccccc3)c2n1 | inactive | 
CCNC(=S)NNC(=O)c1cccc(Br)c1 | inactive | 
O=C1OCCC1Sc1nnnn1-c1ccccc1 (centres undefined) | inactive | 
Cc1ccc(C(=O)NCCCN2CCOCC2)cc1N1CCCC1=O | inactive | 
CN(CCO)c1nc(N)c2c(N)nc3c(c2c1C#N)CC(=O)N3C1CCCC1 | 10 µM (active) | 
CCCCCCCCCCCCCCCC(=O)C(F)(F)F | inactive | 
CC1CCN(c2ccc(S(=O)(=O)Nc3cc(C(=O)O)cc(C(=O)O)c3)cc2[N+](=O)[O-])CC1 | 5.62 µM (active) | 
Cn1ncc2c(Cl)ncnc21 |  | -9.04% [at 11.4 µM] (inactive)
CCOC(=O)c1cnc(SCCc2ccccc2)nc1N | inactive | 
Nc1nc2c(c(=O)[nH]1)CN(CCCN1CCOCC1)CN2 |  | -5.39% [at 11.4 µM] (inactive)
C[C@@H]1CCC[C@H](C)N1NC(=O)c1ccc(Cl)c(S(N)(=O)=O)c1 |  | -15.3% [at 25.6 µM] (inactive)
O=C(Nc1ccc2c(c1)OCCO2)c1cc2sccc2n1Cc1ccccc1 | 6.31 µM (active) | 
Cn1c(C(N)=O)cnc1Sc1ncc(C(F)(F)F)cc1Cl | inactive | 
O=[N+]([O-])c1ccc(CSCc2ccc(Cl)cc2)cc1 |  | -19.8% [at 11.4 µM] (inactive)
O=c1c(-c2ccc(Cl)cc2)nc2cnc(N3CCOCC3)nc2n1C1CC1 | inactive | 

Structure (SMILES) | AC50 | activity, negative = inhibition
Cc1ccn2c(NC(=O)c3ccccc3)c(-c3cccs3)nc2c1 | 7.94 µM (active) | 
Cc1cc(Cl)ccc1Oc1ncc(-c2ccc(Cl)cc2)cn1 | 7.08 µM (active) | 
CCOc1ccc(S(=O)(=O)NCc2ccc(F)cc2)c2cccnc12 | 15.8 µM (active) | 
CCCC[C@@H]1C[C@H]1C(NC(=O)c1ccc(-c2ccccc2)cc1)c1ccc(-c2ccccc2)cc1 (some centres undefined) | inactive | 
COc1ccc(NC(=O)N2CC[C@@]3(CCCN(C(=O)c4cc(C(F)(F)F)cc(C(F)(F)F)c4)C3)C2)cc1 | 20 µM (active) | 
Cc1noc(C)c1-c1ccc2ncnc(N(C)C)c2c1 | inactive | 
CCOc1ccccc1NC(=O)CSc1nnc(-c2cnccn2)n1C | 8.91 µM (active) | 
COCCn1c(=O)c(-c2cccc(C#N)c2)nc2cnc(Oc3ccccc3)nc21 | 25.1 µM (active) | 
Cc1oc(C(C)(C)C)cc1C(=O)Nc1cccc(/C=C/C(=O)O)c1 | inactive | 
CCCS(=O)(=O)N1CCCC(C(=O)NCCCOCC)C1 (centres undefined) | inactive | 
S=c1nc(-c2ccccc2)oc2c1CCCC2 | inactive | 
Cc1ccc(/C=N/NC(=O)Cn2nccc2C)o1 | inactive | 
CCOC(=O)c1c(NC(=O)/C=C/c2ccc3c(c2)OCO3)sc(C)c1CC | 5.01 µM (active) | 
CN(C)C(=O)c1ccc(-c2nccc(N(C)Cc3ccco3)n2)cc1 | inactive | 
COc1ccccc1NC(=O)COC(=O)c1ccc(S(=O)(=O)NCc2ccco2)cc1 | 28.2 µM (active) | 
CS(=O)c1ccccc1-c1nc(-c2cc(C(F)(F)F)cc(C(F)(F)F)c2)no1 (centres undefined) |  | 15.3% [at 2.29 µM] (inactive)
O=C1c2ccccc2C(=O)N1CCCSc1ccccc1 |  | -16.6% [at 11.4 µM] (inactive)
COc1cc(CNCc2cccs2)cc(Br)c1OC | 7.08 µM (active) | 
COc1ccc2cc(C)c3nnc(SCC(=O)Nc4nc(-c5ccccc5)cs4)n3c2c1 | 2.24 µM (active) | 
COc1cccc(-c2nc(NCc3ccccc3OC)c3ccccc3n2)c1 | 3.98 µM (active) | 
CN[C@@H]1NC(=O)c2ccccc2N1Cc1ccc(F)cc1 |  | -12.4% [at 11.4 µM] (inactive)
O=c1c2cnn(-c3ccccc3)c2nnn1/N=C/c1cccnc1 | inactive | 
NCCSCCC(=O)O |  | -1.66% [at 11.4 µM] (inactive)
O=C1C(Cc2ccccc2)SC(=Nc2ccccc2)N1c1ccccc1 (centres undefined) | 3.98 µM (active) | 
